ELG1 DNA repair = inhibitors of ELG1-dependent DNA repair in HEK293T cells. HEK293T ELG1-luciferase reporter, luminescence, 16 h; DNA damage induced by 5-fluorouridine. Potency, µM (highest dose often 46.1 µM), for the others: at the top dose activity change, negative = inhibition, usual class: inhibitors. hit rate 2.3% among 330,000. AID 504467; note: potency is the fitted concentration of half-maximal effect; nearly all actives have a fitted effect of over 55% in size
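HEK293T cells expressing luciferase-tagged ELG1 (2,000/well) received 5-Fluorouridine plus compound or DMSO for 16 hr at 37 °C. Luciferase was read by ONE-Glo luminescence after 30 min at room temperature.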
TSHR antag = human thyrotropin receptor antagonism; P16473; TSHR-expressing cells, TSH-stimulated cAMP HTRF, 2 h; stronger effect = lower value; activity change, negative = inhibition, % at 11.5 µM; hit rate 0.2% among 330,000; AID 504810;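 active = activity change below a set negative limit, meaning inhibition stronger than a set level, cut at about -70% in these data; inconclusive = activity change between two set negative limits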
Target sequence (P16473 whole entry, looked up): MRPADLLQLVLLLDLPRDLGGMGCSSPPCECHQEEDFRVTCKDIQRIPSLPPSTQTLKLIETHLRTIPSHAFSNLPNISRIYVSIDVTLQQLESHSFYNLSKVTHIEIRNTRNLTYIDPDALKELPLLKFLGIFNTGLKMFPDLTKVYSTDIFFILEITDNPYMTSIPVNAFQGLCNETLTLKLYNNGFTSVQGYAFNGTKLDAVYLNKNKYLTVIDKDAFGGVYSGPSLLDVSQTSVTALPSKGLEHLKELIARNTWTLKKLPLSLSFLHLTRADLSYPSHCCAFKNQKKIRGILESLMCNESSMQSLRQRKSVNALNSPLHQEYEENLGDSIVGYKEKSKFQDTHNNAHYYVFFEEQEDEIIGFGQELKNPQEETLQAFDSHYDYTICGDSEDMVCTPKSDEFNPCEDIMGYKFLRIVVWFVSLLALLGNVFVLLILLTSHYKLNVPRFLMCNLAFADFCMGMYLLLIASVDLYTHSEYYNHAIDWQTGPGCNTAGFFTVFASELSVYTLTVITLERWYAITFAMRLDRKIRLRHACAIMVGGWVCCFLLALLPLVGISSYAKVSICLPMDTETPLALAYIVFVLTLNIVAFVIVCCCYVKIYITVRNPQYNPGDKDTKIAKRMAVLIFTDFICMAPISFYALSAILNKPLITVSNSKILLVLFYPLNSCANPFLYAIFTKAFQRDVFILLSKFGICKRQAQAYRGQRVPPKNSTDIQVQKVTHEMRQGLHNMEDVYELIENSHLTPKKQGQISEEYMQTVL
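TSHR-expressing cells were treated with compounds, then stimulated with TSH at EC80 (4nM final) for 2 hours at 37 deg C. Cellular cAMP was measured by HTRF competition between lysate cAMP and cAMP-d2 for a cryptate-labelled anti-cAMP antibody.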
VP16 counter = counter-screen for ROR gamma inhibitors: Gal4-VP16 reporter. Drosophila S2 Gal4-VP16 UAS-luciferase, luminescence, 20 h. Potency, µM (series often up to 53.6 µM), without a hit: at the top dose activity, negative = inhibition, usual class: inhibitors. hit rate 3.5% among 310,000. AID 2546;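 note: Gal4-VP16 expression switched on by copper sulfate through the metallothionein promoter; potency is the fitted concentration of half-maximal effect; nearly all actives have a fitted effect of over 50% in size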
RORg inh = inhibitors of mouse ROR gamma transcriptional activity. P51450. Drosophila S2 Gal4-RORgamma UAS-luciferase reporter, 20 h. Potency, µM (highest dose often 53.6 µM), without a hit: top-dose activity change, negative = inhibition, usual class: inhibitors. hit rate 5.4% among 310,000. AID 2551; note: potency is the fitted concentration of half-maximal effect; nearly all actives have a fitted effect of over 60% in size
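In this cell-based reporter format, copper sulfate (700 uM final) drives Gal4–ROR gamma fusion expression from a metallothionein promoter in Drosophila Schneider cells; compounds preincubated 1 hr, reporter read after 20 hr at ambient temperature.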
FBPA coupling cs = counter-screen for Giardia aldolase inhibitors: coupling enzyme system; coupling enzyme system counterscreen, AmpLite Red fluorescence; activity change, negative = inhibition, % at 58.2 µM, hits read low; hit rate 0.67% among 290,000; AID 2472; in the data active = activity change below about -30%
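Final compound at 57.5 uM, incubated 10 min at RT with coupling enzyme reagent (glyceraldehyde-3-phosphate), then 20 min with substrate and AmpLite Red detection. Fluorescence read at 525/598 nm; tests interference with the coupling assay, not aldolase inhibition.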
* = called active by the depositor; ? = inconclusive; · = not tested or not shown; [ ] = remark or other dose. Rows were chosen to be rich in hits. Some 8% of all compounds tested hit in one or more screens of this group. Unless noted, calls come from the whole dose curve; as a rule, active = well fitted curve in the direction sought with a large enough effect; inconclusive = small, poorly fitted or top-dose-only effect, or another doubt; inactive = no such curve, though single readings can be large; an effect the other way counts as inactive or inconclusive. % is set by controls: 0 for no effect and ±100 for the full control effect.

SMILES | ELG1 DNA repair | TSHR antag | VP16 counter | RORg inh | FBPA coupling cs
O=C(CCNS(=O)(=O)c1ccc(OC(F)(F)F)cc1)NC1CC1 | 5% | 18 | · | · | ·
COCCn1c(=O)c(C)nc2cnc(Nc3ccccc3)nc21 | · | · | -7% | -1% | 1
Cc1nn(-c2ccc(C(=O)Nc3nnc(C4CC4)s3)cc2)c(C)c1Cl | -11% | -9 | 1% | -2% | 4
S=C(Nc1ccc2nsnc2c1)N1CCCC1 | ? | 39 | 11µM* | 7.9µM* | -25
CC1=NN(C(=O)c2ccoc2C)C(O)(C(F)(F)F)C1 (stereo not drawn) | ? | -3 | 10µM* | 3.5µM* | 0
Cc1ccc2nc(N/N=C/c3ccccc3F)nc(-c3ccccc3)c2c1 | ? | 10 | 11µM* | ? | 0
Cc1ccc(-c2cc(C(F)F)n3ncc(C(=O)N4CCCCC4c4cccnc4)c3n2)cc1 (stereo not drawn) | 18µM* | -25 | 5% | 7% | 0
CCc1nc(N2CCN(Cc3ccc4c(c3)OCO4)CC2)c2oc3ccccc3c2n1 | 17% | -17 | -29% | 13µM* | 1
COc1ccc(NC(=O)[C@@H](NS(=O)(=O)c2cccc(Cl)c2)C(C)C)cc1S(=O)(=O)N1CCOCC1 | 0% | · | · | · | ·
O=C(O)CCCc1nc(-c2ccccc2)no1 | 3% | 2 | ? | 14µM* | 5
CC(=O)N(C)c1ccc(NC(=S)Nc2cccc3ccccc23)cc1 | ? | -6 | ? | ? | -36*
COc1ccc2oc(C(=O)OC/C(O)=C(\C#N)c3nc4ccccc4[nH]3)c(C)c2c1 | 11% | 7 | -1% | ? | -4
N#CC1=C(N)N(c2ccc(Br)cc2)C2=C(C(=O)CCC2)C1c1cccnc1 (stereo not drawn) | 8% | -1 | 8% | 2% | -44*
COCCN(CCOC)S(=O)(=O)c1ccc(C(=O)Nc2nnc(C3CC3)o2)cc1 | 7% | 4 | 3.5µM* | 4.5µM* | 5
O=C(NCCCn1ccnc1)/C(=C\c1ccccc1Cl)NC(=O)c1ccccc1 | -1% | 2 | 3% | -5% | ·
CCOc1ccccc1NC(=O)CCC(=O)O | 8% | -4 | -5% | 2% | 0
COc1cc(C(=O)N(C)CC(=O)Nc2cccc(F)c2)ccc1OCc1ccccc1 | -3% | 9 | · | · | ·
COc1ccc(-c2[nH]ncc2-c2ccc(Cl)cc2)c(O)c1 | · | · | ? | 8.9µM* | -2
COc1ccc(NC(=O)C2CCCN(S(=O)(=O)c3ccc4c(c3)CCCN4C(C)=O)C2)cc1Cl (stereo not drawn) | ? | -6 | ? | 21% | ·
O=[N+]([O-])c1ccccc1OCCOCCOc1cccc2cccnc12 | -2% | 0 | -9% | 20% | 2
CCCCCCCCCn1ccc(=N)cc1 | 0.41µM* | 8 | 1.6µM* | ? | 6
COCc1cc(=O)[nH]c(Nc2nc(C)c3cc(OC)ccc3n2)n1 | 1% | 1 | -3% | -15% | -1
O=C(CCc1ccccc1)NC(=S)Nc1cccc(C(=O)O)c1 | ? | 37 | -20% | -33% | 3
COCCn1c(=O)c(C)nc2cnc(OC)nc21 | · | · | -21% | -20% | 1
COc1ccc(/C=C/C(=O)Oc2ccc(C)cc2)cc1 | 5% | -29 | ? | ? | -1
SMILES | ELG1 DNA repair | TSHR antag | VP16 counter | RORg inh | FBPA coupling cs
COc1ccc(NS(=O)(=O)c2cc3c4c(c2)C(C)C(=O)N4CCC3)cc1 (stereo not drawn) | -3% | -8 | 0% | 27% | ·
CCC(=O)Nc1ccc(Nc2nc(C)c([N+](=O)[O-])c(Nc3ccc(NC(=O)CC)cc3)n2)cc1 | 12µM* | -21 | -11% | ? | -10
CCn1c(CNc2ccc(C(=O)O)cc2)nc2ccccc21 | · | · | -1% | 10µM* | 8
S=C1SCN(Cc2ccco2)CN1Cc1ccco1 | ? | -6 | 3.2µM* | 2.5µM* | -1
O=C1N/C(=N/N=C/c2ccccc2O)SC1Cc1ccc(F)cc1 (stereo not drawn) | ? | 0 | 8.9µM* | 2.8µM* | 3
NCC(=O)N[C@@H](CCCN=C(N)N)C(=O)NCC(=O)N[C@@H](CC(=O)O)C(=O)N[C@@H](CO)C(=O)O | · | · | -1% | 11% | 0
CCc1nc(N2CCCCC2C(=O)O)c2oc3ccccc3c2n1 (stereo not drawn) | -13% | -9 | 3% | 22% | 5
O=C(N/N=C/c1cccc(NC(=O)c2ccc(Cl)cc2)c1)c1cccc(O)c1 | -17% | -13 | -5% | -9% | 0
CCCS(=O)(=O)c1nc(S(=O)(=O)c2ccc(C)cc2)c(N2CCN(CC)CC2)s1 | -4% | 22 | -7% | 1% | 3
Cc1onc(-c2c(F)cccc2Cl)c1C(=O)Nc1nnc(-c2ccccc2)s1 | -18% | -13 | ? | 14µM* | 8
COc1ccc(-c2cc(C(F)(F)F)nc(S(=O)(=O)CCCC(=O)Nc3cccc(O)c3)n2)cc1OC | ? | -15 | 11µM* | 10µM* | 0
O=S(=O)(c1ccc(NC(=S)NN=C2CCCCC2)cc1)N1CCOCC1 | 7% | 0 | ? | 8.9µM* | -9
COc1cc(-c2noc(-c3cccs3)n2)cc(OC)c1OC | 23µM* | 3 | 5% | 39% | 0
O=S(=O)(NC1C2CC3CC(C2)CC1C3)c1ccccc1 (stereo not drawn) | -5% | -27 | · | · | ·
Cc1ccc(NC(=O)CN2CCC(NC(=O)c3ccccc3F)CC2)cc1C | -6% | -2 | -4% | 17% | 1
CN(C)C(=O)c1ccc(-c2nccc(N(C)Cc3ccco3)n2)cc1 | · | · | -8% | -18% | 0

Screens deposited in PubChem by National Center for Advancing Translational Sciences (NCATS).
